A number with no mark means an inactive call. Results filed as inconclusive are left out. Entries that show only a call come without a potency. Calls of active or inactive are those of the source. Unless noted, calls follow the shape of the dose curve; as a rule, active = well fitted curve in the direction sought with a large enough effect; inconclusive = small, poorly fitted or top-dose-only effect, or another doubt; inactive = no such curve, though single readings can be large; an effect the other way counts as inactive or inconclusive.
What was measured:
[1] = target: Lysosomal acid glucosylceramidase (Homo sapiens) (UniProt P04062); assay: Glucocerebrosidase-p2 (AID 348; in the data active = potency below about 10 µM; also: potency is read from the fitted curve at half-maximal effect); conditions: purified GBA, blue fluorogenic substrate, 40 min
Outline: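 Normal human glucocerebrosidase (0.2 nM) with blue fluorogenic substrate (80 uM final) in citrate/phosphate pH 5.9 with 10mM sodium taurocholate, 0.01% tween-20; 40 min RT, NaOH/glycine stop; fluorescence Ex 365/Em 440; AC50 from a titration from 0.6 nM upwards.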

[2] = AP1 Signaling Pathway (AID 357; active = well fitted curve in either direction with a large enough effect, not every such curve was filed as active;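 also: ME-180 reporter cells stimulated with EGF at its EC50 level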); conditions: ME-180 AP-1-bla reporter, EGF-induced, beta-lactamase ratio, 5 h; at 7.69 µM (top of the series) unless noted
Outline: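 First, ME-180 AP-1-bla cells were cultured overnight at 37 °C in low-serum Opti-MEM. Next, titrated compounds with EC50 EGF were incubated 5 hours. Finally, CCF4 was added for 2.5 hours and the 460/530 nm ratio recorded.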

[3] = NFAT Signaling Pathway (AID 444; active = well fitted curve in either direction with a large enough effect, not every such curve was filed as active;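 also: carbachol stimulus at about its EC50 of 1 µM final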); conditions: Jurkat NFAT-bla M1, carbachol, beta-lactamase ratio, 5 h; at 7.69 µM (top of the series) unless noted
Outline: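 Jurkat cells with NFAT-driven β-lactamase reporter and co-expressed M1 receptor, stimulated with carbachol (final 1 uM, ~EC50), compound titration, 5 h at 37 °C. CCF4 loaded 1 h at RT; 460/530 nm ratio gave %activity and AC50.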

[4] = Stat Signaling Pathway (AID 446; active = well fitted curve in either direction with a large enough effect, not every such curve was filed as active;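 also: ME-180 cervical cancer cells given 40 pM IL-6 alongside compound; SIE-controlled beta-lactamase reporter measured as 460/530 nm FRET emission ratio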); conditions: ME-180 (cervical carcinoma) SIE beta-lactamase reporter, IL-6 stimulated, 5 h; at 7.69 µM (top of the series) unless noted
Outline: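 Overnight-plated ME-180 cells bearing a STAT Inducible Element beta-lactamase reporter; 5 h co-exposure to compound and 40 pM IL-6; values normalized to 300 pM IL-6 and 125 nM JAK inhibitor controls.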

[5] = target: Glucocorticoid receptor (Homo sapiens) (UniProt P04150); assay: GR-GFP Redistribution (AID 450;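 active = compounds whose dose series gives a full or clear partial fitted curve of increased nuclear translocation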; also: potency is read from the fitted curve at half-maximal effect); conditions: U2OS GR-GFP nuclear translocation, laser cytometry, 2 h
[6] = target: Glucocorticoid receptor (Homo sapiens) (UniProt P04150); assay: GR-EFC Redistribution (AID 451; calls by dose curve; also: potency is read from the fitted curve at half-maximal effect); conditions: CHO-K1 GR-EFC translocation, beta-gal luminescence, 2 h
Outline: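 CHO-K1 cells expressing nuclear EA and GR-ED fragments of b-gal; compounds titrated up to 46 uM final, 2 h at 37 C. GR nuclear translocation read as complemented b-gal luminescence after 1 h RT detection.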

[7] = target: Cytochrome P450 3A4 (Homo sapiens) (UniProt P08684); assay: qHTS Assay for Activators of Cytochrome P450 3A4 (AID 885); conditions: recombinant CYP3A4, Luciferin-PPXE luminescence, 60 min; series mostly up to 57.1 µM; also: nearly all actives have a fitted effect of over 65% in size
Outline: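 Using 20nM recombinant human CYP3A4 in potassium phosphate (200mM), substrate Luciferin-PPXE at 25uM, luminescent luciferin detection followed a 60-min RT NADPH reaction; data scaled to 57 uM ketoconazole.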

[8] = target: Dual specificity protein kinase CLK4 (Homo sapiens) (UniProt Q9HAZ1); assay: qHTS Assay for Inhibitors of CDC-like Kinase 4 (Kinase-Glo Assay) (AID 1770); conditions: recombinant Clk4, Kinase-Glo ATP depletion luminescence; series mostly up to 66.7 µM; also: nearly all actives have a fitted effect of over 65% in size
Outline: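 Recombinant human Clk4 (25 nM) phosphorylated RS repeat peptide (100 uM) with 1 uM ATP in Tris pH 7.5/MgCl2/EGTA/DTT/Triton buffer for 4.5 h at room temperature. Residual ATP was quantified by Kinase-Glo luciferase luminescence.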

[9] = target: Dual specificity protein kinase CLK4 (Homo sapiens) (UniProt Q9HAZ1); assay: qHTS Assay for Inhibitors of CDC-like Kinase 4 (ADP-Glo Assay) (AID 1771); conditions: recombinant CLK4, ADP-Glo luminescence; series mostly up to 80 µM; also: nearly all actives have a fitted effect of over 70% in size
Outline: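 ADP production was read by ADP-Glo luminescence after residual ATP depletion, following 1 h room-temperature reaction of 25 nM Clk4, 1 uM ATP and 100 uM RS peptide with MgCl2, EGTA, DTT and Triton X-100.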

[10] = target: Dual specificity protein kinase CLK4 (Homo sapiens) (UniProt Q9HAZ1); assay: qHTS Assay for Inhibitors of CDC-like Kinase 4 (ADP-FP Assay) (AID 1795); conditions: Transcreener ADP fluorescence polarization; series mostly up to 50 µM; also: nearly all actives have a fitted effect of over 60% in size
Outline: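 Recombinant human Clk4 (6.25 nM) phosphorylated RS repeat peptide (100 uM) with 1 uM ATP in Tris pH 7.5/MgCl2/EGTA/DTT/Triton buffer for one hour. ADP was quantified by Transcreener competitive fluorescence polarization against an ADP calibration curve.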

[11] = target: Ubiquitin carboxyl-terminal hydrolase 1 (Homo sapiens) (UniProt O94782); assay: Inhibitors of USP1/UAF1: Pilot qHTS (AID 504865); conditions: purified USP1/UAF1, Ub-rhodamine cleavage fluorescence; series mostly up to 54.9 µM;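 also: rhodamine fluorescence freed from ubiquitin-rhodamine substrate followed over time; top concentration of the series differs between compounds; nearly all actives have a fitted effect of over 35% in size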
Outline: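 USP1/UAF1 complex (1nM) preincubated with compound 15 min at room temperature, then Ub-Rho substrate (150nM final) added. Fluorescence read kinetically at 480/540 nm, 6 reads every 60 seconds. Buffer: 50mM HEPES pH 7.8, 0.5mM EDTA, 0.1 mg/ml BSA, 1mM TCEP, 0.01% Tween-20.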

[12] = Primary qHTS for small molecule stabilizers of the endoplasmic reticulum resident proteome: Secreted ER Calcium Modulated Protein (SERCaMP) assay (AID 1508630); conditions: SH-SY5Y GLuc-SERCaMP (Gaussia luciferase released on ER calcium loss) secretion, thapsigargin, luminescence; series mostly up to 38.4 µM
Outline: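 The SH-SY5Y reporter protocol was run at 3 concentrations up to 38.3 uM (primary) or 11 concentrations (follow-up): 16 h compound, 100 nM thapsigargin for 4 h, then extracellular luciferase luminescence.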

[13] = target: Rap guanine nucleotide exchange factor 3 (Homo sapiens) (UniProt O95398); assay: Confirmatory qHTS for antagonist of cAMP-regulated guanine nucleotide exchange factor 3 (EPAC1) (AID 1645880); conditions: EPAC1 Rap1B-BODIPY-GDP exchange, fluorescence; series mostly up to 115 µM; also: nearly all actives have a fitted effect of over 55% in size
Outline: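 Released BODIPY-GDP fluoresces less than Rap1-bound BODIPY-GDP; the signal is followed at 480/540 nm at 5-min intervals over 30 min, after 5 min at room temperature. Reactions contain 100 nM EPAC1, 250 nM RAP1B-BODIPY-GDP and 50 uM GDP; results are normalized to ATA and DMSO.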

[14] = target: Rap guanine nucleotide exchange factor 4 (Homo sapiens) (UniProt Q8WZA2); assay: Confirmatory qHTS for antagonist of cAMP-regulated guanine nucleotide exchange factor 4 (EPAC2) (AID 1645885); conditions: EPAC2 Rap1B-BODIPY-GDP exchange fluorescence, biochemical; series mostly up to 114 µM; also: nearly all actives have a fitted effect of over 25% in size; also: potency is read from the fitted curve at half-maximal effect
[15] = target: Cytochrome P450 1A2 (Homo sapiens) (UniProt P05177); assay: p450-cyp1a2 (AID 410; calls by dose curve; also: potency is read from the fitted curve at half-maximal effect); conditions: recombinant CYP1A2, luciferin-ME demethylation, luminescence; series mostly up to 57 µM
Outline: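 Luminescent demethylation readout: Luciferin-ME (100uM, equal to Km) turned over by 20nM CYP1A2 for 60 min at room temperature after NADPH regeneration addition, following 10 min compound preincubation. Normalization used 57 uM furafylline as full inhibition.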

[16] = target: Mitogen-activated protein kinase 10 (Mus musculus) (UniProt Q61831); assay: JNK3 AlphaScreen Assay (AID 530; active = well fitted curve in either direction with a large enough effect, not every such curve was filed as active;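 also: kinase came from lysate of stimulated human HepG2 cells; signal reports phosphorylation of biotinylated GST-cJun 1-79 at Ser73 with 10 µM ATP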); conditions: JNK3 lysate, c-Jun phosphorylation; series mostly up to 57.1 µM
Outline: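 Activity was read by AlphaScreen after JNK3-containing HepG2 lysate (cytokine pre-activated) phosphorylated biotinylated GST-cJun with 10 uM ATP at room temperature. Phospho-Ser73 cJun antibody with Protein-A acceptor beads provided detection.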

[17] = target: Rap guanine nucleotide exchange factor 3 (Homo sapiens) (UniProt O95398); assay: Confirmatory qHTS for agonist of cAMP-regulated guanine nucleotide exchange factor 3 (EPAC1) (AID 1645881); conditions: EPAC1 Rap1B BODIPY-GDP exchange fluorescence; series mostly up to 154 µM;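 also: EPAC1 catalysed release of BODIPY-GDP from Rap1B seen as fluorescence loss; nearly all actives have a fitted effect of over 75% in size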
[18] = target: Rap guanine nucleotide exchange factor 4 (Homo sapiens) (UniProt Q8WZA2); assay: Confirmatory qHTS for agonist of cAMP-regulated guanine nucleotide exchange factor 4 (EPAC2) (AID 1645884); conditions: EPAC2 GEF activity, Rap1B-BODIPY-GDP fluorescence; series mostly up to 154 µM;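 also: nucleotide exchange releases bodipy-GDP from Rap1 and this lowers its fluorescence; nearly all actives have a fitted effect of over 65% in size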
[19] = target: 3',5'-cyclic-AMP phosphodiesterase 4B (Homo sapiens) (UniProt Q07343); assay: qHTS Assay for Inhibitors of PDE-IV (AID 607; active = well fitted activation curve with a large enough effect in the main read-out, with a control signal flat, not every such curve was filed as active); conditions: HEK293 ACTOne CNG channel cells, membrane potential fluorescence; series mostly up to 22.9 µM
Outline: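 Live HEK293 cells with a modified cyclic nucleotide-gated (CNG) channel report intracellular cAMP via membrane-potential dye fluorescence (ex 535/em 590 nm). Endogenous PDE-IV was targeted. Compounds were tested at up to 22.9 uM final; RO 20-1724 100 uM served as control.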

Chain of Glucocorticoid receptor (Homo sapiens) (P04150 whole entry, looked up, the tested form may be a part): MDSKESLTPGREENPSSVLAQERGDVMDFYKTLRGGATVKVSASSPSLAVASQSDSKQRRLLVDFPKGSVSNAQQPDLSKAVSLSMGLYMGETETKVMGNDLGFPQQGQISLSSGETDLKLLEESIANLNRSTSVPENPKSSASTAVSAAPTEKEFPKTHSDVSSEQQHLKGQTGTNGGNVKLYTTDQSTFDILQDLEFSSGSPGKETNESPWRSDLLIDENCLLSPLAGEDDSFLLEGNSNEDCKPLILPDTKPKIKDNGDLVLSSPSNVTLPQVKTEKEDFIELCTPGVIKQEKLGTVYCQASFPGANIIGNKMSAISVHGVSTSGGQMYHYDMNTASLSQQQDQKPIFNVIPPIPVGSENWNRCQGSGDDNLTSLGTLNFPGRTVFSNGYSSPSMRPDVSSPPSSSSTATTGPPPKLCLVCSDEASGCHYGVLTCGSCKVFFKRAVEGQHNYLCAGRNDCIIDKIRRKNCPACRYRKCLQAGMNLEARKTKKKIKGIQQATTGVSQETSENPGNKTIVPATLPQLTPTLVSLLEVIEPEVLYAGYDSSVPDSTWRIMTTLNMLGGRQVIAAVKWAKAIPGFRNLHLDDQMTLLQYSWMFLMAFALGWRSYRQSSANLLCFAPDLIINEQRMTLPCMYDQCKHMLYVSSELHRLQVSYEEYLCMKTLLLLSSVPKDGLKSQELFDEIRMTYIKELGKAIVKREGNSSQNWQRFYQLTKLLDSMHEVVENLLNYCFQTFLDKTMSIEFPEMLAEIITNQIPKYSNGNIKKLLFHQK
Chain of Ubiquitin carboxyl-terminal hydrolase 1 (Homo sapiens) (O94782 whole entry, looked up): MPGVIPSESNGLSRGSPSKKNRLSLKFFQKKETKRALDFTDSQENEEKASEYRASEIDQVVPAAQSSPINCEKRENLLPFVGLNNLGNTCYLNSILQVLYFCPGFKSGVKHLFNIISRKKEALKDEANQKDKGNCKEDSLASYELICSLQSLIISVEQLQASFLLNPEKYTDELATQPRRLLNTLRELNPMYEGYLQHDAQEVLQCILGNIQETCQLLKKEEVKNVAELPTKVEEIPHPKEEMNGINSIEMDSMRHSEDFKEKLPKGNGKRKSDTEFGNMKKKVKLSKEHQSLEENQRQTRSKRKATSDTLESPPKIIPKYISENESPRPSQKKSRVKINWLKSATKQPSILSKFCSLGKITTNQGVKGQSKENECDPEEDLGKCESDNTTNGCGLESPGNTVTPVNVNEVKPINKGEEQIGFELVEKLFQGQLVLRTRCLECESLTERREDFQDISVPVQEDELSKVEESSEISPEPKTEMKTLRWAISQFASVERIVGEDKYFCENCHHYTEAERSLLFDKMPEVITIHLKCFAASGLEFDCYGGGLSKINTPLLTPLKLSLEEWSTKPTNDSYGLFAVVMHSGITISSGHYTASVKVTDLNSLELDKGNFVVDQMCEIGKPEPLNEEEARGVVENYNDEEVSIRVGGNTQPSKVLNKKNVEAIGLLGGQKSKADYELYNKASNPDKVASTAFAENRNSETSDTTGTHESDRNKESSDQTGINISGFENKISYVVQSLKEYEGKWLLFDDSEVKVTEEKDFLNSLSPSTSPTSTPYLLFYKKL
Chain of Rap guanine nucleotide exchange factor 3 (Homo sapiens) (O95398 whole entry, looked up): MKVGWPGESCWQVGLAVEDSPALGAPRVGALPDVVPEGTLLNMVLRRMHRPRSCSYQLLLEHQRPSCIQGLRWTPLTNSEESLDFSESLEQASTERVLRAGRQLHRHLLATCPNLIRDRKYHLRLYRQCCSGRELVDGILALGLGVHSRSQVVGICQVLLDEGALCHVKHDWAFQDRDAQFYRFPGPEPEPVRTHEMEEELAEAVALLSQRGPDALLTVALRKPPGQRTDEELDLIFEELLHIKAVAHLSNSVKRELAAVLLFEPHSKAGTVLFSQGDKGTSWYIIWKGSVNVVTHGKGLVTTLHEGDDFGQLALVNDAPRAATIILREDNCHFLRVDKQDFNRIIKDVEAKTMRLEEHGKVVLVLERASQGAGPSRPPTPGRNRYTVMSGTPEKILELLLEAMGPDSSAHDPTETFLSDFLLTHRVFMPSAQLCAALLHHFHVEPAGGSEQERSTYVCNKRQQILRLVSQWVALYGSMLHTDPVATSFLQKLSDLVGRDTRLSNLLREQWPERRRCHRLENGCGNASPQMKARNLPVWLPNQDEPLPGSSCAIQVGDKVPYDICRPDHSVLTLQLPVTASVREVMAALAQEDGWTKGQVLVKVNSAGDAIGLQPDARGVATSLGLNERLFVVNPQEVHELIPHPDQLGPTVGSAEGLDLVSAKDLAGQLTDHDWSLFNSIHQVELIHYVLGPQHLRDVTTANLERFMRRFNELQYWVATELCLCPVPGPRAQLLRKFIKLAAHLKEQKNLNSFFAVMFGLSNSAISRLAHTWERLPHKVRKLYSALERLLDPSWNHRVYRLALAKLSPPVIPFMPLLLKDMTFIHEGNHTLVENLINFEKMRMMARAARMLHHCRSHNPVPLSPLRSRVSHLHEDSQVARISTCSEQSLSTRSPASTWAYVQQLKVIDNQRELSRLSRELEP
Chain of Rap guanine nucleotide exchange factor 4 (Homo sapiens) (Q8WZA2 whole entry, looked up): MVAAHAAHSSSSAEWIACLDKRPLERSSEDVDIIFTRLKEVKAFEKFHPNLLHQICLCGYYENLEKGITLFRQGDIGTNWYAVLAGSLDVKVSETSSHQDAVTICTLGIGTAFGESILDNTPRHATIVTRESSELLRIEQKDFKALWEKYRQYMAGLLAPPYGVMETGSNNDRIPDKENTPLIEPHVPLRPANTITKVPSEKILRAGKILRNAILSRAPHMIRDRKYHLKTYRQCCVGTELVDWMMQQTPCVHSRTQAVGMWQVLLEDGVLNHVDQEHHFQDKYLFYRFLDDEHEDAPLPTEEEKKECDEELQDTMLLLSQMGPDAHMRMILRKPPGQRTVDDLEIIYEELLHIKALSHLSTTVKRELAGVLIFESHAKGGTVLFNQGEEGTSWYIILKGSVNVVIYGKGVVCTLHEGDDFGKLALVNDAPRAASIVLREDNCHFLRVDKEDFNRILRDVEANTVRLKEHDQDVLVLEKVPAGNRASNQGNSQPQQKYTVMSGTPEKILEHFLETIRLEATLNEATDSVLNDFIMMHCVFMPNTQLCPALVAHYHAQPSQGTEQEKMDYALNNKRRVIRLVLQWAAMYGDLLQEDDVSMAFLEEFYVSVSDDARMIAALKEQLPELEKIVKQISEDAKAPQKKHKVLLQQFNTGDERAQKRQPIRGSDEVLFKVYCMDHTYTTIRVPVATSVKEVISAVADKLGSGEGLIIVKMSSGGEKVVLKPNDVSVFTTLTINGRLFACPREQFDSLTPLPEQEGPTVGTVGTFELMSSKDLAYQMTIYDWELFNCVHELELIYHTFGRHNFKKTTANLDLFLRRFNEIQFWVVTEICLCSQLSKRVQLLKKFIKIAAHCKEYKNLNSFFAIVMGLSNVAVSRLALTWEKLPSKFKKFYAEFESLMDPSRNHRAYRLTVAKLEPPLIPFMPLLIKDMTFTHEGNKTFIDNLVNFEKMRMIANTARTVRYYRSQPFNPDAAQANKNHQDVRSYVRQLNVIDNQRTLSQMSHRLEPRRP
Chain of Cytochrome P450 1A2 (Homo sapiens) (P05177 whole entry, looked up): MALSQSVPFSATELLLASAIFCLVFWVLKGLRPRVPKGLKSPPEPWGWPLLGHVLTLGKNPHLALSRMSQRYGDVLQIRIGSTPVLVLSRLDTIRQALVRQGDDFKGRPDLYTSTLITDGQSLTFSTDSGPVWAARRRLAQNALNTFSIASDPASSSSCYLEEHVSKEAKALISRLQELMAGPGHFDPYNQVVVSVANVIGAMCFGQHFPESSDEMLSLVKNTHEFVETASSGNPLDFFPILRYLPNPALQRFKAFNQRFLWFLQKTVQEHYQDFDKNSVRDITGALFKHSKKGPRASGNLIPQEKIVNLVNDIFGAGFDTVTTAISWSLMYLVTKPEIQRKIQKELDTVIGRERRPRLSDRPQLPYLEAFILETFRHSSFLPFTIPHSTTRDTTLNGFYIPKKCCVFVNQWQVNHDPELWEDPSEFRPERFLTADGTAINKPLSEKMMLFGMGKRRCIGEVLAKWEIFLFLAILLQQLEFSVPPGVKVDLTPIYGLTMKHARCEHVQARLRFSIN
Chain of Lysosomal acid glucosylceramidase (Homo sapiens) (P04062 whole entry, looked up): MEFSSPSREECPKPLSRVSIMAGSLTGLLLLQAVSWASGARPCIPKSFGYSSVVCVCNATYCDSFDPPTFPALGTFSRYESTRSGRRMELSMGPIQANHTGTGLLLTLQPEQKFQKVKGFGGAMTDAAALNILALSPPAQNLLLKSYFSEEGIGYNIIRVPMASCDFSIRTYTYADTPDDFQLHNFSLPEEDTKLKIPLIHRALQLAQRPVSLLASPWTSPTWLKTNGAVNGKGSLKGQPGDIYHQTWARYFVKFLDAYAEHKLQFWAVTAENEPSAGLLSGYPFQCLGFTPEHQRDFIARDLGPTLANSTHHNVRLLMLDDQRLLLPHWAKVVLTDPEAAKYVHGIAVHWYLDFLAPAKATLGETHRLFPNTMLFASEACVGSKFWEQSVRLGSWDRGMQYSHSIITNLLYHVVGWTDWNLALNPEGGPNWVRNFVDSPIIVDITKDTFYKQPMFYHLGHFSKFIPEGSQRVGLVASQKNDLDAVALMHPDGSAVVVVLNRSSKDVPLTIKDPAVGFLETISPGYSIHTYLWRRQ
Chain of Cytochrome P450 3A4 (Homo sapiens) (P08684 whole entry, looked up): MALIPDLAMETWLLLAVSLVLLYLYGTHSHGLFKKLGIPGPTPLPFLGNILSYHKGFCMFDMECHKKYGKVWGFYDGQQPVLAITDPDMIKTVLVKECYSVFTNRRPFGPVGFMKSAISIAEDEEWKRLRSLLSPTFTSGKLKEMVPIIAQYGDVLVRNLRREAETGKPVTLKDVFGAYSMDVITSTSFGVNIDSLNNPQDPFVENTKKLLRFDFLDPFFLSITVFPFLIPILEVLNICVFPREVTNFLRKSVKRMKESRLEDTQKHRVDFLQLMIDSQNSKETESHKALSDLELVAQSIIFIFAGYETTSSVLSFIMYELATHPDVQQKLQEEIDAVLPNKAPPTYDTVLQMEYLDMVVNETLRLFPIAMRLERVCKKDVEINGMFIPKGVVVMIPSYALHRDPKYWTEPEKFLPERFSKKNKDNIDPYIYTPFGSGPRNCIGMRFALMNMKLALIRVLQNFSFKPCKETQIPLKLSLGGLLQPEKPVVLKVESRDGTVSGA

Row | SMILES | Potency [1] | activity change, negative = inhibition [2] | activity change, negative = inhibition [3] | activity, negative = inhibition [4] | Potency [5] | Potency [6] | Potency [7] | Potency [8] | Potency [9] | Potency [10] | Potency [11] | outcome [12] | Potency [13] | Potency [14] | Potency [15] | Potency [16] | Potency [17] | Potency [18] | Potency [19]
1 | O=c1c(-c2cccs2)nc2cnc(N3CCOCC3)nc2n1CCc1ccccc1 | > 11.4 µM | 13.2% | 19.8% | 18.4% | > 9.22 µM | > 46 µM | inactive | inactive | inactive | inactive | inactive | inactive | inactive | inactive |  |  |  |  | 
2 | CN(C)c1ncnc2ccc(-c3ccccc3C(F)(F)F)cc12 | > 11.4 µM | 0.8% | 20.6% | -12.7% | > 46 µM | > 46 µM | inactive |  |  | inactive | inactive | inactive |  | 44.1 µM (active) | 0.631 µM (active) | inactive | inactive | inactive | 
3 | c1ccc(CNc2ccnc(-c3ccc4c(c3)OCO4)n2)cc1 |  | -19.4% | 15.5% | -18.3% | > 46 µM | > 46 µM | inactive |  |  |  |  | inactive | inactive | inactive | 0.398 µM (active) | inactive |  |  | 
4 | COc1ccc(Nc2ncc3nc(-c4cccs4)c(=O)n(Cc4cccc(OC)c4)c3n2)cc1 | > 11.4 µM | -12.3% | -11.6% | -8.74% | > 9.22 µM | > 46 µM |  | inactive | inactive | inactive | inactive | inactive |  |  | inactive | inactive |  |  | inactive
5 | COc1ncc2nc(-c3cn(C)c4ccccc34)c(=O)n(CCC#N)c2n1 | > 11.4 µM | -17.8% | -2.23% | -7.24% | > 9.22 µM | > 46 µM | inactive | inactive | inactive | inactive | inactive | inactive |  |  | 5.01 µM (active) | inactive |  |  | inactive
6 | Cc1cnc(CNc2ccnc(-c3ccccc3C)n2)cn1 | > 11.4 µM | 3.37% | -3.78% | -1.97% | > 46 µM | > 46 µM | inactive | inactive | inactive | inactive | inactive | inactive |  |  | 12.6 µM (active) | inactive |  |  | inactive
7 | CN(C)C(=O)c1ccc(-c2cncnc2NCc2ccccc2)cc1 | > 11.4 µM | 8.88% | -3.31% | 9.3% | > 46 µM | > 46 µM | inactive | inactive | inactive | inactive | inactive | inactive |  |  | 20 µM (active) | inactive |  |  | inactive
